These are literature values, as cited in PubChem BioAssay AID977611.

Hit rate of the full screen: of about 3,900 compounds, about 3,900 (100%) were called active. The limit is not given here; nearly all actives have Kd up to about 4200 µM. The set was probably picked from earlier hits. This is one part of the list. Starred links: 1 amine or outer side, 2 acyl side, 3 side chain; linkers in the order of their positions; H or OH if unused. *1 amine or outer side, *2 acyl side, *3 side chain or, on linkers, in order; H or OH if unused. Where a SMILES comes first, the peptide text is derived from it. Non-standard residues stand in square brackets, D forms with d. Square brackets hold non-standard residues; d marks the D form. Residues, ends and D or L forms follow the SMILES beside them. Peptide text beside a SMILES is read from it. [ ]: non-standard residue; d: D form. ξ: configuration not given here. X1 = O=C([C@H](Cc1ccc(O[P+](O)(O)O)cc1)N[*:1])[*:2]; Thr(P(OH)3+) = C[C@@H](O[P+](O)(O)O)[C@H](N)C(=O)O; Orn(CH(NH2)2) = NC(N)NCCC[C@H](N)C(=O)O; ξE = NC(CCC(=O)O)C(=O)O

The series in a line: PubChem AID 977611. The note with it: PDB protein-ligand complexes, literature Kd.

Regarding `O=C1C=C(O)C=CC1S(=O)(=O)n1cc2ccc(O)cc2c1` (stereo unspecified), for the setting “PDB entry 4mpe”, the dissociation constant Kd is 426 nM (active).
On to `C/C(O)=[N+](/O)CCC[C@@H]1NC(=O)CNC(=O)CNC(=O)CNC(=O)C(CCCN(O)C(C)O)NC(=O)[C@H](CCCN(O)C(C)O)NC1=O.[Fe]` (stereo partly specified), for which, under “protein: Iron-compound ABC transporter, iron compound-binding protein, PDB entry 4hmq”, the Kd is 5.8 nM (active).
As to H-LLPTLPKLPSL-OH, for the setting “protein: Ankyrin Repeat Domains of Human ANKRA2, PDB entry 3v2x”, the Kd was 4500 nM (active).
As to H-APTLPKLPSLS-OH, the Kd (protein: Ankyrin Repeat Domains of Human ANKRA2, PDB entry 3v2o) was 4900 nM (active).
Regarding `CC(=O)N[C@H](C(=O)N[C@@H](CCCNC(N)N)C(=O)N[C@@H](CO)C(=O)N[C@@H](CCCCN)C(=O)N[C@@H](Cc1ccc(O)cc1)C(=O)N[C@@H](Cc1ccccc1)C(=O)N[C@@H](CCCCN)C(=O)O)C(C)C` (Ac-V[Orn(CH(NH2)2)]SKYFK-OH), the Kd (protein: C-terminal domain of the Saccharomyces cerevisiae MUTL alpha (MLH1/PMS1) heterodimer, PDB entry 4fmn) was 750 nM (active).
Consider `C[C@@H](O)[C@H](N)C(=O)N[C@@H](CCCNC(N)N)C(=O)N[C@@H](CO)C(=O)N[C@@H](CCCCN)C(=O)N[C@@H](Cc1ccccc1)C(=O)N[C@@H](Cc1ccccc1)C(=O)N[C@@H](CC(N)=O)C(=O)O` (H-T[Orn(CH(NH2)2)]SKFFN-OH), for which the Kd (protein: C-terminal domain of the Saccharomyces cerevisiae MUTL alpha (MLH1/PMS1) heterodimer, PDB entry 4fmo) is 2940 nM (active).
Take H-DADTLLHFATESTPD-OH: the Kd (protein: Beta-catenin-interacting protein 1, PDB entry 1t08) is 3100 nM (active).
For the compound H-HPVGDADYFEY-OH, the Kd (protein: LA class I histocompatibility antigen, B-35 alpha chain HLA-B 35:01, PDB entry 4pr5) is 2200 nM (active); the equilibrium dissociation constant (Kd) (protein: MHC class I antigen HLA-B 35:08, PDB entry 4prd) was 25400 nM (active); the Kd (protein: MHC class I antigen-Beta-2-microglobulin, PDB entry 4prh) is 25400 nM (active).
As to `CC(=O)N[C@@H](Cc1cnc[nH]1)C(=O)N[C@@H](CO)C(=O)N[C@@H](CCCCN)C(=O)N[C@@H](Cc1ccc(O)cc1)C(=O)N1CCC[C@H]1C(=O)N[C@@H](CC(C)C)C(=O)N1CCC[C@H]1C(=O)N1CCC[C@H]1C(=O)N[C@@H](CC(C)C)C(=O)N1CCC[C@H]1C(=O)N[C@@H](CO)C(=O)N[C@@H](CC(C)C)C(N)=O` (Ac-HSKYPLPPLPSL-NH2), the Kd (protein: Tyrosine-protein kinase HCK, PDB entry 2oi3) is 230 nM (active).
With `CC(C)C[C@H](NC(=O)[C@H](C)NC(=O)[C@H](CCC(=O)O)NC(=O)[C@H](CC(=O)O)NC(=O)[C@H](Cc1ccc(O)cc1)NC(=O)[C@H](CO)NC(=O)[C@@H]1CCCN1C(=O)[C@H](CC(C)C)NC(=O)CNC(=O)[C@@H](N)[C@@H](C)O)C(=O)N[C@@H](Cc1cnc[nH]1)C(=O)O` (H-TGLPSYDEALH-OH), the Kd (protein: E3 ubiquitin-protein ligase NEDD4, PDB entry 2ez5) was 3000 nM (active).
Regarding H-EPPLNPHGSARAEVHA-OH, under “protein: WD repeat-containing protein 5, WDR5, PDB entry 4esg”, the Kd was 2760 nM (active).
On to H-HPVGEADYFEY-OH, for which the Kd (protein: MHC class I antigen-Beta-2-microglobulin, PDB entry 4pri) is 93200 nM (active).
As for H-ANPHGAARAEVY-OH, the Kd (protein: WD repeat-containing protein 5, WDR5, PDB entry 4erz) is 88 nM (active).
On to `CC(C)C[C@H](NC(=O)[C@H](CC(=O)O)NC(=O)[C@H](Cc1ccc(O)cc1)NC(=O)[C@H](CC(C)C)NC(=O)[C@H](CCC(=O)O)NC(=O)[C@H](Cc1cnc[nH]1)NC(=O)[C@H](CC(C)C)NC(=O)[C@@H](NC(=O)[C@@H]1CCCN1C(=O)[C@@H]1CCCN1)[C@@H](C)O)C(=O)O` (H-PPTLHELYDL-OH), for which the equilibrium dissociation constant (Kd) (protein: Retinoblastoma-associated protein, PDB entry 2r7g) is 900 nM (active).
On to `CC[C@H](C)[C@H](NC(=O)[C@H](Cc1ccc(O)cc1)NC(=O)[C@@H](N)C(C)C)C(=O)N[C@@H](Cc1cnc[nH]1)C(=O)N1CCC[C@H]1C(=O)N[C@@H](Cc1ccccc1)C(=O)O`, for which, for the setting “protein: Aminopeptidase N, PDB entry 4fys”, the Kd was 15000 nM (active).
With H-HPVAEADYFEY-OH, the equilibrium dissociation constant (Kd) (protein: HLA class I histocompatibility antigen, B-35 alpha chain, PDB entry 4prn) is 2200 nM (active) and the Kd (protein: MHC class I antigen HLA-B 35:08, PDB entry 4prb) was 132000 nM (active).
Turning to H-TLVSMPPLPGLDLAGS-OH, the Kd (protein: Ankyrin Repeat Domains of Human DNA-binding protein RFXANK, PDB entry 3v30) is 184000 nM (active).
Take H-HPVGQADYFEY-OH: the Kd reads like this: (protein: LA class I histocompatibility antigen, B-35 alpha chain HLA-B 35:011, PDB entry 4pra) 2200 nM (active); (protein: MHC class I antigen HLA-B 35:08, PDB entry 4pre) 181000 nM (active); (protein: MHC class I antigen-Beta-2-microglobulin, PDB entry 4prp) 2200 nM (active).
Regarding `COc1cc(NC(=O)C[C@@]2(C)C[C@H](c3cccc(Cl)c3)[C@@H](c3ccc(Cl)c(F)c3)N([C@H](CS(=O)(=O)C(C)(C)C)C3CC3)C2=O)ccc1C(=O)O`, the Kd (protein: E3 ubiquitin-protein ligase Mdm2, PDB entry 4wt2) is 0.038 nM (active).
Consider `CSCC[C@H](NC(=O)[C@H](CC(C)C)NC(=O)[C@H](CCCNC(N)N)NC(=O)[C@@H](N)CC(N)=O)C(=O)N[C@@H](CC(C)C)C(=O)N[C@H](C(=O)NCC(=O)O)[C@@H](C)O` (H-N[Orn(CH(NH2)2)]LMLTG-OH), for which, for the setting “protein: Chaperone protein DnaK, PDB entry 4ezx”, the Kd is 1600 nM (active).
With `CC(C)C[C@H](NC(=O)[C@H](CC(C)C)NC(=O)[C@H](CCCNC(N)N)NC(=O)[C@@H](N)CC(N)=O)C(=O)N[C@@H](CC(C)C)C(=O)N[C@H](C(=O)NCC(=O)O)[C@@H](C)O`, the equilibrium dissociation constant (Kd) (protein: Chaperone protein DnaK, PDB entry 4ezw) is 1000 nM (active).
For the compound `COc1cc(OC)c2c(=O)[nH]c(-c3cc(C)c(O)c(C)c3)nc2c1`, the Kd is 251 nM (active) (protein: Bromodomain-containing protein 2, PDB entry 4mr5) and 1140 nM (active) (protein: Bromodomain-containing protein 4, PDB entry 4mr3).
As for `COc1ccc(Nc2nc3cc(C(=O)O)ccc3n2Cc2ccccc2C(F)(F)F)cc1F`, the Kd (protein: KINESIN-LIKE PROTEIN KIF11, PDB entry 3zcw) is 650 nM (active).
As for `CC(C)C[C@H](NC(=O)[C@H](CC(N)=O)NC(=O)[C@@H](N)CCCNC(N)N)C(=O)N[C@@H](Cc1ccccc1)C(=O)NCC(=O)N1CCC[C@H]1C(=O)O` (H-[Orn(CH(NH2)2)]NLFGP-OH), the Kd (protein: phospho-CDK2/cyclin A, PDB entry 1h27) is 2500 nM (active).
Consider `C[C@@H](O)[C@H](NC(=O)[C@H](CC(N)=O)NC(=O)[C@@H](N)CCCNC(N)N)C(=O)N[C@@H](CC(N)=O)C(=O)N[C@@H](CCC(=O)O)C(=O)N[C@@H](Cc1ccc(O[P+](O)(O)O)cc1)C(=O)N[C@H](C(=O)N[C@@H](CCC(=O)O)C(=O)NCC(=O)N1CCC[C@H]1C(=O)O)[C@@H](C)O[P+](O)(O)O` (H-[Orn(CH(NH2)2)]NTNE[X1][Thr(P(OH)3+)]EGP-OH), for which the Kd (protein: E3 ubiquitin-protein ligase CBL c-Cbl TKB domain, PDB entry 3ob1) was 3830 nM (active).
With `C[C@@H](O)[C@H](N)C(=O)N[C@@H](CC(N)=O)C(=O)N[C@@H](CCC(=O)O)C(=O)N[C@@H](Cc1ccc(O[P+](O)(O)O)cc1)C(=O)N[C@H](C(=O)N[C@@H](CCC(=O)O)C(=O)NCC(=O)N1CCC[C@H]1C(=O)N[C@H](C(=O)O)[C@@H](C)O)[C@@H](C)O` (H-TNE[X1]TEGPT-OH), the Kd (protein: E3 ubiquitin-protein ligase CBL, PDB entry 3bum) is 320 nM (active).
`CC(C)C[C@H](NC(=O)[C@@H](N)CC(=O)O)C(=O)N[C@@H](Cc1ccc(O)cc1)C(=O)NCC(=O)O` (H-DLYG-OH): where the note is “protein: E3 ubiquitin-protein ligase RNF31 HOIP PUB Domain, PDB entry 4p0a”, the Kd was 30300 nM (active).
As for `CC(C)C[C@H](NC(=O)[C@H](CS)NC(=O)[C@H](CCC(=O)O)NC(=O)[C@H](Cc1ccc(O)cc1)NC(=O)CNC(=O)[C@H](Cc1ccc(O)cc1)NC(=O)C(CCC(=O)O)NC(=O)[C@H](CCC(=O)O)NC(=O)[C@@H](N)CC(=O)O)C(=O)N[C@@H](CC(=O)O)C(=O)O` (stereo partly specified) (H-DE[ξE]YGYECLD-OH), the Kd (protein: AP-2 complex subunit mu-1, PDB entry 2pr9) was 42.2 nM (active).
Take `O[C@@H]1[C@H](O)[C@@H](CO[P+](O)(O)O)O[C@H]1n1cnc2c(NCc3ccco3)ncnc21`: where the note is “protein: 2'-deoxynucleoside 5'-phosphate N-hydrolase 1, DNPH1 (RCL), PDB entry 4kxn”, the Kd was 800 nM (active).
Regarding `CC(C)=CCNc1ncnc2c1ncn2[C@@H]1O[C@H](CO[P+](O)(O)O)[C@@H](O)[C@H]1O`, under “protein: 2'-deoxynucleoside 5'-phosphate N-hydrolase 1, DNPH1 (RCL), PDB entry 4kxm”, the dissociation constant Kd was 2600 nM (active).
